From PubChem BioAssay (EPA / NIEHS)
Results filed as inconclusive are left out. Activity calls are given as the source filed them. How the source made its calls, unless noted: active means hit-call score of the fitted dose curve at least 0.9, where 1 is the maximum; inconclusive means response in the unintended direction; inactive means score below 0.9.

Columns and labels:
[1] = ATG_PPRE_CIS: Attagene CIS-FACTORIAL HepG2 Assay for human Peroxisome Proliferator-activated Response Element (PPRE) (AID 2282958; active means hit-call score of the fitted dose curve at least 0.9, where 1 is the maximum; inactive means score below 0.9); details: HepG2 PPRE cis-element reporter, Attagene transcription factor profiling; actives raise or lower the signal
Method in brief: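 Cells are first transfected transiently with the multiplexed reporter library, then dosed for 24 h. Total RNA is reverse-transcribed, amplified, fluorescently end-labeled and HpaI-cut before capillary electrophoresis; activity is fitted bidirectionally against DMSO controls.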

[2] = molecular target: Steroid hormone receptor ERR1 (Homo sapiens) (UniProt P11474); experiment: ATG_ERRa_TRANS: Attagene TRANS-FACTORIAL HepG2 Assay for human Estrogen-Related Receptor alpha (ERRa) (AID 2282971); details: HepG2 Attagene TRANS reporter, ERRa transactivation
Method in brief: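 Reporter transcript induction was quantified by RT-PCR and capillary electrophoresis of FAM-labelled, HpaI-cut products after 24 h treatment of HepG2 cells carrying transiently transfected GAL4-UAS reporter units and an exogenous ERRa-Gal4 fusion; activity scored as increase over DMSO.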

[3] = molecular target: Estrogen-related receptor gamma (Homo sapiens) (UniProt P62508); experiment: ATG_ERRg_TRANS: Attagene TRANS-FACTORIAL HepG2 Assay for human Estrogen-Related Receptor gamma (ERRg) (AID 2282977); details: HepG2 Attagene TRANS reporter, ERRg transactivation;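 further: hits increase reporter signal over DMSO so potencies reflect activators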
Method in brief: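 HepG2 cells transiently transfected with multiplexed GAL4-UAS reporter units driven by chimeric NR-Gal4 proteins; 24 h exposure. Reporter mRNA quantified by RT-PCR, fluorescent labelling, HpaI digestion and capillary electrophoresis; gain of signal vs DMSO.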

[4] = molecular target: Peroxisome proliferator-activated receptor gamma (Homo sapiens) (UniProt P37231); experiment: ATG_PPARg_TRANS: Attagene TRANS-FACTORIAL HepG2 Assay for human Peroxisome Proliferator-activated Receptor-gamma (PPARg) (AID 2283007)
Method in brief: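 A TRANS-format multiplexed reporter assay measures activity of an exogenous chimeric NR-Gal4 protein in HepG2 cells. After 24 h of chemical exposure, reporter transcripts are amplified, fluorescently labelled and sized by capillary electrophoresis, with gain of signal scored against DMSO.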

[5] = molecular target: Peroxisome proliferator-activated receptor gamma (Homo sapiens) (UniProt P37231); experiment: OT_PPARg_PPARgSRC1_0480: Odyssey Thera (OT) 8-hour Protein-Complementation Assay for Peroxisome Proliferator-activated Receptor Gamma / SRC-1 Co-activator (AID 2283387);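 further: nuclear to cytoplasmic split Venus YFP fluorescence ratio reporting PPARg SRC-1 interaction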
Method in brief: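 Protein-fragment complementation of split Venus YFP reports PPARg/SRC-1 interaction in HEK293T (transfected 48 h before treatment), exposed 8 h. Readout: N/C fluorescence ratio at 488 nm from imaging, Draq5 for segmentation, positive fit relative to DMSO.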

[6] = ACEA_AR_agonist_AUC_viability: ACEA Biosciences xCELLigence Real-Time Cell Analysis on Androgen Receptor Agonism for Viability (AID 2283775)
Method in brief: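 Real-time impedance tracking of 22Rv1 growth, readings every 5 min for 5 h then hourly; area-under-curve viability endpoint at 80 hours, relative to DMSO. Compounds at eight concentrations, 1:4 steps, top 100 uM, n = 2.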

[7] = ACEA_AR_antagonist_AUC_viability: ACEA Biosciences xCELLigence Real-Time Cell Analysis on Androgen Receptor Antagonism for Viability (AID 2283776);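 further: 22Rv1 human prostate cancer cells growing on impedance electrode plates; hits lower the growth signal relative to DMSO meaning cytotoxicity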
Method in brief: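 Impedance read-out (RT-CES): area under growth curve at 80 h post-dose, loss of signal scored vs DMSO baseline. 22Rv1 cells; 8-pt 1:4 series, top 100 uM final, ≤0.5% DMSO; biological duplicate.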

[8] = CCTE_Shafer_MEA_acute_AB: CCTE's Alamar Blue Assay for Cytotoxicity in the Neural Acute Assay, Shafer Lab (AID 2284069);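 further: active compounds lower the viability signal compared with DMSO wells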
Method in brief: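 Resazurin reduction (CellTiter Blue, 1:6 in fresh medium) read at ex 544/em 590 nm marks viability loss relative to DMSO. Cells: primary rat cortical neuron networks on microelectrode arrays, treated after baseline recording at 13 or 15 days in vitro.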

[9] = molecular target: Retinoic acid receptor alpha (Homo sapiens) (UniProt P10276); experiment: ATG_DR5_RAR_CIS: Attagene CIS-FACTORIAL HepG2 Assay for human Retinoic Acid Receptor Alpha (RARE), DR5 submotif (AID 2282934; active means hit-call score of the fitted dose curve at least 0.9, where 1 is the maximum; inactive means score below 0.9); details: HepG2 Attagene cis-factorial RARE DR5 reporter, mRNA; actives raise or lower the signal
Method in brief: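 HepG2 cells transiently transfected with multiplexed reporter units; DR5 cis-element drives reporter through endogenous transcription factors. After 24 h dosing, reporter mRNA quantified by RT-PCR, fluorescent labeling, HpaI digestion and capillary electrophoresis; bidirectional fitting versus DMSO.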

[10] = molecular target: Bile acid receptor (Homo sapiens) (UniProt Q96RI1); experiment: ATG_FXR_TRANS: Attagene TRANS-FACTORIAL HepG2 Assay for Farnesoid X Receptor (FXR) (AID 2282979); details: HepG2 Attagene TRANS FXR-GAL4 reporter transcription;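 further: hits raise reporter mRNA above DMSO so AC50 marks FXR activation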
Method in brief: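 Transient transfection of HepG2 with multiplexed GAL4-UAS reporter units; exogenous FXR-GAL4 chimera. Dose 24 h → TriZol RNA → oligo(dT) RT → PCR, 6-FAM primer extension, HpaI cut → CE. Gain vs DMSO.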

[11] = molecular target: Retinoic acid receptor RXR-alpha (Homo sapiens) (UniProt P19793); experiment: ATG_RXRa_TRANS: Attagene TRANS-FACTORIAL HepG2 Assay for human Retinoid X Receptor alpha (RXRa) (AID 2283012)
Method in brief: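 HepG2 cells transiently transfected with GAL4-UAS reporter units and chimeric RXRa-Gal4 protein, treated 24 h. Reporter mRNA measured by RT-PCR, fluorescent labelling, HpaI digestion and capillary electrophoresis. Induction fitted against DMSO.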

[12] = molecular target: human Vitamin D Receptor (VDR), VDR (gene 7421) (UniProt P11473); experiment: ATG_VDR_TRANS: Attagene TRANS-FACTORIAL HepG2 Assay for human Vitamin D Receptor (VDR) (AID 2283022)
Method in brief: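 Steps: transfect HepG2 with GAL4-UAS-driven reporter constructs; dose compounds 24 h; isolate RNA, reverse-transcribe, PCR-amplify with 6-FAM-labelled primer extension and HpaI digestion; quantify fragments by capillary electrophoresis relative to DMSO.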

[13] = molecular target: Estrogen receptor beta (Homo sapiens) (UniProt Q92731); experiment: OT_ER_ERbERb_0480: Odyssey Thera (OT) 8-hour HEK293T Protein-Complementation Assay for Estrogen Receptor-beta/-beta Homodimer (AID 2283357);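 further: active means signal gain over DMSO baseline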
Method in brief: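 Fluorescence intensity, nuclear for agonists and nuclear plus cytoplasmic for antagonists, was quantified by laser scanning cytometry versus vehicle after 8 h treatment. The cells were HEK293T stably carrying ER beta LBD fragment-complementation partners.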

[14] = molecular target: Estrogen receptor beta (Homo sapiens) (UniProt Q92731); experiment: OT_ER_ERbERb_1440: Odyssey Thera (OT) 24-hour HEK293T Protein-Complementation Assay for Estrogen Receptor-beta/-beta Homodimer (AID 2283380);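 further: scored as signal increase over DMSO baseline for both agonists and antagonists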
Method in brief: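 HEK293T cells stably expressing ER beta LBD (aa 310-547) homodimer fragment-complementation reporter, dosed 24 h. Cells formaldehyde-fixed, Draq5-stained; gain in nuclear (agonist) or nuclear plus cytoplasmic (antagonist) fluorescence versus DMSO read by laser scanning cytometry.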

[15] = molecular target: Retinoic acid receptor RXR-alpha (Homo sapiens) (UniProt P19793); experiment: OT_NURR1_NURR1RXRa_1440: Odyssey Thera (OT) 24-hour HEK293T Protein Complementation Assay for Nurr1/retinoid X receptor (RXR) (AID 2283386)
Method in brief: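 HEK293T protein-fragment complementation of Nurr1 and RXRα fused to reporter fragments; compounds 24 h. Fluorescence gain from reconstituted reporter fitted versus DMSO.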

[16] = ATG_PBREM_CIS: Attagene CIS-FACTORIAL HepG2 Assay for human Phenobarbital-responsive Enhancer Module (PBREM) (AID 2282955; active means hit-call score of the fitted dose curve at least 0.9, where 1 is the maximum; inactive means score below 0.9); details: HepG2 PBREM cis-reporter, Attagene multiplexed transcription; actives raise or lower the signal
Method in brief: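 Fluorescence of labelled reporter cDNA fragments, resolved by capillary electrophoresis, gives mRNA induction in transfected HepG2 cells treated for 24 h; DMSO serves as negative control and baseline.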

[17] = molecular target: Nuclear receptor subfamily 1 group I member 3 (Homo sapiens) (UniProt Q14994); experiment: ATG_CAR_TRANS: Attagene TRANS-FACTORIAL HepG2 Assay for human Constitutive Androstane Receptor (CAR) (AID 2282969); details: HepG2 Attagene TRANS-FACTORIAL CAR reporter;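 further: activators raise reporter mRNA above DMSO so AC50 marks induction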
Method in brief: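 HepG2 cells transiently transfected with GAL4-UAS reporter units; TRANS format reads activity of exogenous chimeric NR-Gal4 protein. After 24 h dosing, reporter mRNA quantified by RT-PCR, 6-FAM labelling and capillary electrophoresis; gain of signal fitted against DMSO.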

[18] = molecular target: Nuclear receptor subfamily 4 group A member 2 (Homo sapiens) (UniProt P43354); experiment: ATG_NURR1_TRANS: Attagene TRANS-FACTORIAL HepG2 Assay for human Nuclear Receptor Related Protein 1 (NURR1) (AID 2282985); details: HepG2 Attagene TRANS reporter, mRNA readout
Method in brief: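 HepG2 cells transiently transfected with NURR1-Gal4 chimera and GAL4-UAS reporter units; after 24 hr compound exposure, reporter mRNA quantified by RT-PCR and capillary electrophoresis; gain of signal fitted against DMSO.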

[19] = molecular target: Peroxisome proliferator-activated receptor gamma (Homo sapiens) (UniProt P37231); experiment: OT_PPARg_PPARgSRC1_1440: Odyssey Thera (OT) 24-hour Protein-Complementation Assay for Peroxisome Proliferator-activated Receptor Gamma/ SRC-1 Co-activator (AID 2283388);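 further: nuclear to cytoplasmic ratio of reconstituted Venus YFP fluorescence in fixed imaged cells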
Method in brief: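 Protein-fragment complementation between PPARg and coactivator SRC-1 was measured by fluorescence imaging in transiently transfected HEK293T cells after 24 h treatment. Signal was quantified as N/C ratio in the 488 nm channel, with DMSO as negative control.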

[20] = CCTE_Harrill_HTTr_CellCount_MCF7: CCTE's Cell Proliferation Assessment for the High-Throughput Transcriptomics (HTTr) Platform, Harrill Lab (AID 2284012);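 further: cells exposed to compound for six hours; intended direction is loss of nuclei count meaning fewer cells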
Method in brief: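 MCF7 cells exposed 6 hours to an eight-point dilution series; Hoechst-stained nuclei counted by high-content imaging. Bidirectional curve fitting against DMSO baseline.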

Measured: outcome

Chain of Nuclear receptor subfamily 1 group I member 3 (Homo sapiens) (Q14994 whole entry, looked up, the tested form may be a part): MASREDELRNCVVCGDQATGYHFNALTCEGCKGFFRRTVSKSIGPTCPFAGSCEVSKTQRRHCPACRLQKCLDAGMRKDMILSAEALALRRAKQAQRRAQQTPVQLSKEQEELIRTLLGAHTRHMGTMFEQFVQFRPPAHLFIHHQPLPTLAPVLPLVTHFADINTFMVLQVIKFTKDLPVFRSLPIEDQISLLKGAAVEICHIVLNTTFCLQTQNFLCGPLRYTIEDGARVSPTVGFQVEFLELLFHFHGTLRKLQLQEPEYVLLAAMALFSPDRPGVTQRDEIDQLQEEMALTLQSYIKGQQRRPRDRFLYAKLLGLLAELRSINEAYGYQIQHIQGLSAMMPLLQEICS
Chain of Retinoic acid receptor alpha (Homo sapiens) (P10276 whole entry, looked up): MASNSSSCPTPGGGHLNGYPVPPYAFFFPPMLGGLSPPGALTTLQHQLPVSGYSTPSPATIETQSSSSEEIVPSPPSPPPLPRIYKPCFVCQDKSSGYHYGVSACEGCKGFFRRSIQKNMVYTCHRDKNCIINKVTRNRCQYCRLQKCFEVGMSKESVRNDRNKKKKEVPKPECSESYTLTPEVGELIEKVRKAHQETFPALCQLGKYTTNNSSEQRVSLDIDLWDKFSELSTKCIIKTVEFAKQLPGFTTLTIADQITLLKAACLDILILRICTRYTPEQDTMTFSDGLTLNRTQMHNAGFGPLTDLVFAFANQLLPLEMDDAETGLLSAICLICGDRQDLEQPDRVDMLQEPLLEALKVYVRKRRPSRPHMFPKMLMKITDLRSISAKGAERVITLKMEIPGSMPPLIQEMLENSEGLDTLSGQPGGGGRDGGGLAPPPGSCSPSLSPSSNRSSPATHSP
Chain of Peroxisome proliferator-activated receptor gamma (Homo sapiens) (P37231 whole entry, looked up, the tested form may be a part): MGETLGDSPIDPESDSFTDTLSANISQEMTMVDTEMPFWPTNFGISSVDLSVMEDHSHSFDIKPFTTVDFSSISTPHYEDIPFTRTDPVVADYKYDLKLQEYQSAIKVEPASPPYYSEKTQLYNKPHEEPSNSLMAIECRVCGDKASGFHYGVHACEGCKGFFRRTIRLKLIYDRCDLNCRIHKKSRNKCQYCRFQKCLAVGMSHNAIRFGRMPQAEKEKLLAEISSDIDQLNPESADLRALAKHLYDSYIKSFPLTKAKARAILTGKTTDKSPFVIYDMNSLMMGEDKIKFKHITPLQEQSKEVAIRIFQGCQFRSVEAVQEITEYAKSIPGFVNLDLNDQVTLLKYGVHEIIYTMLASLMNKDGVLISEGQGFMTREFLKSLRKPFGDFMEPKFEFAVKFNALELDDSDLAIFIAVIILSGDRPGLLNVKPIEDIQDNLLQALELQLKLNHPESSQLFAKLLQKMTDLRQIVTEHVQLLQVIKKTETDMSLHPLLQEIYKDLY
Chain of Estrogen-related receptor gamma (Homo sapiens) (P62508 whole entry, looked up, the tested form may be a part): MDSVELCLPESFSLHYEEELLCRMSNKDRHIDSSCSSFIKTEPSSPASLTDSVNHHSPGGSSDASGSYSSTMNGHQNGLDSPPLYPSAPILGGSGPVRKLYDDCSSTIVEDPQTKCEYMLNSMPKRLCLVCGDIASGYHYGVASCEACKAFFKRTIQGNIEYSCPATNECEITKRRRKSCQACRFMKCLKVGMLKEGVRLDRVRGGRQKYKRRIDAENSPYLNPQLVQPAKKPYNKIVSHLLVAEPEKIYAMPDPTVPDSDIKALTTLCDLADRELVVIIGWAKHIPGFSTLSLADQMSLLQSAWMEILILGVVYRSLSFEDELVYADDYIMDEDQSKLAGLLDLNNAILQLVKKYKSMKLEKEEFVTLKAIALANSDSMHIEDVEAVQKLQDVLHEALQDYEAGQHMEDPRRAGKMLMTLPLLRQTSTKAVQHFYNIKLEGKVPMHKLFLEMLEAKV
Chain of Estrogen receptor beta (Homo sapiens) (Q92731 whole entry, looked up, the tested form may be a part): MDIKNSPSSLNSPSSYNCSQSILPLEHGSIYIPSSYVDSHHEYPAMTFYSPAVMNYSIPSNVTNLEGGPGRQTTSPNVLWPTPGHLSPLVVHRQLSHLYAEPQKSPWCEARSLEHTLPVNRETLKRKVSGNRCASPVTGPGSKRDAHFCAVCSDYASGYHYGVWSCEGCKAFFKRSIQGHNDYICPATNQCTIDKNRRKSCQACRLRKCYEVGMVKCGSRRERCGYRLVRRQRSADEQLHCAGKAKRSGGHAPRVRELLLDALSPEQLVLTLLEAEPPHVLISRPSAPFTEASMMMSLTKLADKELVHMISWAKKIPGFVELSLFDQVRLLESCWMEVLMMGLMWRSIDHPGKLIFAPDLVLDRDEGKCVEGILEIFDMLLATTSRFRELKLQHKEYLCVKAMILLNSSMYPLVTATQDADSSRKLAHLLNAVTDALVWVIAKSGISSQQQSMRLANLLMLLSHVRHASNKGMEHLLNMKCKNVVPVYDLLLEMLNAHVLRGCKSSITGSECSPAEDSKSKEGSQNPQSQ
Chain of Bile acid receptor (Homo sapiens) (Q96RI1 whole entry, looked up, the tested form may be a part): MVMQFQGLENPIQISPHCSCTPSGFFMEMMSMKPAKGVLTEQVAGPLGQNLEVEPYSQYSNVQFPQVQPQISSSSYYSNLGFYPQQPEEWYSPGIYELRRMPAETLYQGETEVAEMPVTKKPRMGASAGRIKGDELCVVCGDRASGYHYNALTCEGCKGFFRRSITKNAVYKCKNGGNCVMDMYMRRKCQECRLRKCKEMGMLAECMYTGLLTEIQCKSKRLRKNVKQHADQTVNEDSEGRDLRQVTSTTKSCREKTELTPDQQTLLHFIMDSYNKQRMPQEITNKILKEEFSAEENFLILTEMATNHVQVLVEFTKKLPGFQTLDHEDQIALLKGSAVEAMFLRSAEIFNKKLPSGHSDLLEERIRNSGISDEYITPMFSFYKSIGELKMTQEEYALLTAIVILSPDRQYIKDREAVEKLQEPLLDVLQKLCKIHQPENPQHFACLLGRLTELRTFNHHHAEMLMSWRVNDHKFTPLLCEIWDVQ
Chain of human Vitamin D Receptor (VDR), VDR (gene 7421) (P11473 whole entry, looked up, the tested form may be a part): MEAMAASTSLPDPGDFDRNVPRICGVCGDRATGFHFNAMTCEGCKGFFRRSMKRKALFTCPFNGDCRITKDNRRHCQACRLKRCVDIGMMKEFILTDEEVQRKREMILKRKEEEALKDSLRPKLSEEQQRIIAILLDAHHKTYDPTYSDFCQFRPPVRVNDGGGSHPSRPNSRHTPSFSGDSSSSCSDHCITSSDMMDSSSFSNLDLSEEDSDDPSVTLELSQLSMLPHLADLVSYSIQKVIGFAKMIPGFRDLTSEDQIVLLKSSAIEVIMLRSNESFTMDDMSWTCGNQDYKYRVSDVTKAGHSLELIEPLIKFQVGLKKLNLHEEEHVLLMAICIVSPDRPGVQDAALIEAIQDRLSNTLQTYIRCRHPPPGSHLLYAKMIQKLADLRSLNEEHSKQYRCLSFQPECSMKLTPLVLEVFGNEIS
Chain of Retinoic acid receptor RXR-alpha (Homo sapiens) (P19793 whole entry, looked up, the tested form may be a part): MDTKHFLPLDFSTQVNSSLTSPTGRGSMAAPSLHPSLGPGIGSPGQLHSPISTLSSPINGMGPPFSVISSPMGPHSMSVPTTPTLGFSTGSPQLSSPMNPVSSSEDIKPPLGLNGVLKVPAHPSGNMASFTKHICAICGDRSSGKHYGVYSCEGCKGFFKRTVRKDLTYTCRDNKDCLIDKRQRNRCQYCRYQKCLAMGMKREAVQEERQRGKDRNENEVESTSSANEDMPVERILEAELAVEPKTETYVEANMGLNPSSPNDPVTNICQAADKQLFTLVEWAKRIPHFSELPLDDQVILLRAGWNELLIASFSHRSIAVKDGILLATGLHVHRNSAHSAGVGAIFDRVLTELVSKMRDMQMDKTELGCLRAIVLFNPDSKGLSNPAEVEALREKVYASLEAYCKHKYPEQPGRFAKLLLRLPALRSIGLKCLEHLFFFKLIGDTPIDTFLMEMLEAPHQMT
Chain of Steroid hormone receptor ERR1 (Homo sapiens) (P11474 whole entry, looked up, the tested form may be a part): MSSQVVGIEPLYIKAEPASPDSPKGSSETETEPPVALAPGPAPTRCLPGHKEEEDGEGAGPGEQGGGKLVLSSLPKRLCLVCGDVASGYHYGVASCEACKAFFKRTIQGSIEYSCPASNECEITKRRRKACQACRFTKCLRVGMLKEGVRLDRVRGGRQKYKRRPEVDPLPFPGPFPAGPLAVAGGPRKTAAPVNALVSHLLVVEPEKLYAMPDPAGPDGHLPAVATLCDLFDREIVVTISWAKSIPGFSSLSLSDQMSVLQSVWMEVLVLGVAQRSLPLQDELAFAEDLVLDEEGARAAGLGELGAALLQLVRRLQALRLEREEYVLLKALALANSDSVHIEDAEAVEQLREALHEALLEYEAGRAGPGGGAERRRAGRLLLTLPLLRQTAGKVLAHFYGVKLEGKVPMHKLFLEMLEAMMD
Chain of Nuclear receptor subfamily 4 group A member 2 (Homo sapiens) (P43354 whole entry, looked up, the tested form may be a part): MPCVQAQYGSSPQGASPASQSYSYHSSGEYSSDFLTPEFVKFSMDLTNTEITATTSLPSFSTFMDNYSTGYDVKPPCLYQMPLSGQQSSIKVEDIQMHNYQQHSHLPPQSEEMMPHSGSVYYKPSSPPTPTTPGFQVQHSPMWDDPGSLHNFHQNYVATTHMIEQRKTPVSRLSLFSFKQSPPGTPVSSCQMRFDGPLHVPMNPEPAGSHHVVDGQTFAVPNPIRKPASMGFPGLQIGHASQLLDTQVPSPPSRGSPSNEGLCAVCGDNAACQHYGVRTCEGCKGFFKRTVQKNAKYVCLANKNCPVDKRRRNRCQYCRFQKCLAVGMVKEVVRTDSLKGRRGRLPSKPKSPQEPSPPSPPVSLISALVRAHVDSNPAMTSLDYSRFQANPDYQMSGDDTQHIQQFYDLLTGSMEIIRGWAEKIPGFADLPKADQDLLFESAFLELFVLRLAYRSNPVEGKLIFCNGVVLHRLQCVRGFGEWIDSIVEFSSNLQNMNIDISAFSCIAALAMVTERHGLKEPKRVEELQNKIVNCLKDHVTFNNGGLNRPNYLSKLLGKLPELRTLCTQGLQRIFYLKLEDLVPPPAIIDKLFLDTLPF

O=S(=O)(O)c1cccc2ccccc12
inactive: [1] | [2] | [3] | [4] | [5] | [6] | [7]

CC(C)C1OCCN1CCOC(=O)NCCCCCCNC(=O)OCCN1CCOC1C(C)C (centres undefined)
inactive: [8]

C=CC(C)(CCC=C(C)C)OC(=O)c1ccccc1 (centres undefined)
inactive: [9] | [10] | [11]

CC(C)CC(=O)CC(C)C
inactive: [3] | [12] | [13] | [14] | [15]

CCCCCCOC(=O)CCCCCCCC(=O)OCCCCCC
inactive: [16] | [17] | [18] | [12]

Cc1c(C(N)=O)cc([N+](=O)[O-])cc1[N+](=O)[O-]
inactive: [8]

COc1cccc(OC)c1C(=O)O
inactive: [16] | [17] | [12]

CCO[Si](OCC)(OCC)c1ccccc1
inactive: [2] | [12]

COc1c2occc2cc2ccc(=O)oc12
inactive: [9] | [10] | [11]

COc1ccc2ccccc2c1
inactive: [1] | [10]

CC[N+](CC)(CC(=O)Nc1c(C)cccc1C)Cc1ccccc1
inactive: [4] | [15] | [5] | [19]

CCCCC(CC)COC(=O)C=Cc1ccc(OC)cc1 (centres undefined)
inactive: [20]

C=CCOCC(CC)(CO)COCC=C
inactive: [9] | [16] | [17]

CC/C=C\CCO
inactive: [3] | [11] | [13] | [14] | [15] | [7] | [20]

Oc1ccc2c(c1)Cc1ccccc1-2
inactive: [20]

CNCCC(Oc1ccc(C(F)(F)F)cc1)c1ccccc1 (centres undefined)
inactive: [20] | [8]
